From PubChem BioAssay
This is a sample that favours compounds with a hit; in the whole collection about 3.1% have one here.
LGR2 inh: blocks bursicon-induced cAMP signaling via Drosophila LGR2; HEK293 LGR2, CRE-luciferase, bursicon-stimulated, 4 h; inhibition, % at 9.99 µM; actives 0.35% (n = 380,000); AID 720647;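 active means drop in luminescence signal, shown as inhibition above about 50% in the replicate tests, limit read from the data, passing the limit was not always enough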;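 further: agonist challenge used bursicon conditioned medium at about half maximal strength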
TROY NFkB inh: inhibitors of TROY-dependent NF-kB signaling; AID 1347056; actives 0.98% (n = 360,000); inhibition, % at 10 µM; Q293 LMP1-TROYcd NF-kB luciferase reporter, 4 h;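 active means compounds whose plate-normalised and pattern-corrected inhibition of the luciferase reporter signal at the single screening dose is 50% or more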
EWS-Fli inh: blocks EWS/Fli oncoprotein-driven transcription; A673 NR0B1-luciferase reporter, viability-normalised; inhibition, % at 12.6 µM; actives 0.67% (n = 350,000);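 active means mean inhibition of at least 50% after viability correction, with every replicate also passing that limit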;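 further: firefly luciferase signal divided by Alamar Blue viability fluorescence both relative to DMSO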
PAX8 inh HTS: lowers PAX8-driven luciferase in RMG-I cells; RMG-I TPO-luciferase reporter, SteadyGlo, 24 h; inhibition, % at 12.6 µM; actives 1.2% (n = 360,000);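 active means mean replicate inhibition at least 60% with every replicate also reaching 60%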;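 further: luciferase light reporting Pax8 driven TPO promoter activity; plate controls were median of neutral control wells for no effect and mitoxantrone controls for full effect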
LMP1 NFkB inh: inhibitors of Epstein-Barr LMP1-induced NF-kappaB reporter | LMP1-induced NF-kappaB luciferase reporter cells, luminescence | inhibition, % at 12.5 µM | actives 0.69% (n = 350,000) | AID 504558; in the data active means inhibition above about 41%;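 further: 0% = neutral control wells and 100% = reference inhibitor control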
TWEAK-Fn14 inh: TWEAK-Fn14 signaling inhibition; TWEAK-stimulated Fn14 reporter cells, luciferase luminescence, 8 h; inhibition, % at 10 µM; actives 2% (n = 360,000); in the data active means inhibition above about 50%
* = called active by the depositor; ? = inconclusive; . = no result shown.

SMILES	LGR2 inh	TROY NFkB inh	EWS-Fli inh	PAX8 inh HTS	LMP1 NFkB inh	TWEAK-Fn14 inh
CC12CC[C@H]3[C@@H](CCC4(O)C[C@H](O)CCC34/C=N/NC(=O)c3ccccc3Cl)C1(O)CCC2C1=CC(=O)OC1 (some centres undefined)	21	1	6	-16	-11	-29
COC(=O)C1=C(c2cc3ccccc3s2)C[C@@H]2CC[C@H]1N2C(=O)NCc1ccc(C(F)(F)F)cc1	38	19	7	66*	-6	41
NCCc1ccc(OCc2ccccc2)c(OCc2ccccc2)c1	88*	-33	41	29	-2	-1
CN(C)C(=O)Oc1ccc(OC(=O)N(C)C)cc1	6	-5	.	.	1	-2
Nc1c(C(=O)NCCN2CCOCC2)c2nc3ccccc3nc2n1Cc1ccccc1	-2	8	15	18	-5	22
COc1cccc2c1cc([N+](=O)[O-])c1c(C(=O)O)cc3c(c12)OCO3	67*	2	33	.	-13	4
CNC(=O)O/N=C(\C)Cc1nnn(-c2cc(C)on2)n1	-12	73*	-7	-8	1	21
CCOC(=O)[C@]12Cc3c(cc(OC)c(OC)c3OC)[C@H]1N(C(C)C)C(=O)c1cc(OC)ccc12	30	16	20	4	.	4
Cc1ccc(OP2(=O)Nc3cc(C)c(C)cc3S2)cc1 (centres undefined)	.	40	-21	-16	-35	65*
COC(=O)[C@@H]1[C@@H](CO)[C@@H]2Cn3c(cccc3=O)[C@@H]2N1CC1CC1	31	.	7	.	.	.
O=c1[nH]c(=O)n(-c2cccc3ccccc23)c(O)c1C=NCCCn1ccnc1	.	16	.	.	-5	62*
COc1ccc(C#Cc2ccc([C@H]3[C@@H](CO)N4CCCCN(C(=O)Cc5ccccc5)C[C@@H]34)cc2)cc1	16	.	11	15	.	.
COc1ccc(-c2cc(=NCCCCCC(=O)O)c3cc(C)ccc3o2)cc1	-96	-59	-68	-35	-4	-36
O=c1[nH]c2ccccc2n1C1CCN(C(c2cccc3ccccc23)c2nnnn2Cc2ccccc2)CC1 (centres undefined)	28	36	12	73*	.	53*
O=[N+]([O-])c1ccc(CNCCc2ccccc2)cc1	-10	-17	6	-23	-4	98*
Fc1ccc(C(OCCN2CCN(CCCc3ccccc3)CC2)c2ccc(F)cc2)cc1	21	-2	34	?	30	29
CC(C)NC(=O)N1[C@@H]2Cn3c(ccc(-c4cccc(C(=O)N(C)C)c4)c3=O)[C@H]1[C@@H](C(=O)O)[C@@H]2CO	1	.	-7	.	.	.
CCOC(=O)[C@]12Cc3cc(OC)ccc3[C@H]1N(C(C)C)C(=O)c1cc(OC)ccc12	?	52*	16	5	.	-8
C[n+]1c(-c2ccccc2)c2cc(N)ccc2c2ccc(N)cc21	79*	0	11	96*	0	9
O=c1c2ccccc2nc(/C=C/c2ccc([N+](=O)[O-])o2)n1-c1ccc(O)cc1	54*	33	84*	69*	86*	93*
N#Cc1cccc(-c2ccc([C@H]3[C@@H](CO)N4CCCCN(C(=O)Cc5ccncc5)C[C@@H]34)cc2)c1	-13	.	.	14	.	.
Cc1ccccc1-n1c(/C=C/c2ccccn2)nc2ccccc2c1=O	-20	-2	-28	47	-5	-11
CC1CN=C(Nc2ccccc2)S1 (centres undefined)	.	5	.	.	4	-8
CC=Cc1ccc2n(c1=O)C[C@@H]1[C@@H](CO)[C@H](C(=O)OC)[C@H]2N1CC1CCCCC1 (mixture of isomers)	22	.	0	-2	.	.
CCCCCCCCCCCCCCCC[N+](C)(C)C	38	25	57*	93*	16	-20
N#Cc1ccc(-c2ccc([C@H]3[C@@H](CO)N4CCCCN(C(=O)Cc5ccccc5)C[C@@H]34)cc2)cc1	-10	.	8	3	.	.
